Results filed as inconclusive are left out. Active and inactive are the calls of the source. Calls come from the whole dose curve; as a rule, active = well fitted curve in the direction sought with a large enough effect; inconclusive = small, poorly fitted or top-dose-only effect, or another doubt; inactive = no such curve, though single readings can be large; an effect the other way counts as inactive or inconclusive.
Columns and labels:
[1] = Cell Viability - LYMP2-001 (AID 921); settings: LYMP2-001 lymphoblastoid cell viability; series mostly up to 92.2 µM; note: nearly all actives have a fitted effect of over 70% in size
In short: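 qHTS, 1536-well; lymphoblastoid cells, 24 hr compound, 37 C; ATP by CellTiter-Glo, 30 min RT; luminescence; Hill-fit AC50.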

[2] = MultiTox-Fluor Cytotoxicity Assay - LYMP1-001 - Live Cells (AID 947); settings: LYMP1-001 lymphoblastoid cells, live-cell protease fluorescence viability; series mostly up to 92.2 µM
[3] = Cell Viability - LYMP1-002 - Assay at 16 hr (AID 948); settings: LYMP1-002 lymphoblastoid cell viability; series mostly up to 92.2 µM
In short: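 Acute cytotoxicity is scored as a concentration-dependent fall in intracellular ATP in a human lymphoblastoid line (LYMP1-002) after 16 hr compound exposure at 37 C, measured by luciferase luminescence.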

[4] = MultiTox-Fluor Cytotoxicity Assay - LYMP1-002 - Live Cells (AID 955); settings: LYMP1-002 lymphoblastoid live-cell protease fluorescence viability; series mostly up to 46.1 µM
In short: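 Human lymphoblastoid LYMP1-002 cells, 2500/well in complete medium, rested 5 hr at 37 C, then exposed to compounds for 16 hr at 37 C. Live-cell protease cleavage of GF-AFC read by fluorescence (Ex/Em 405/510) after 60 min at room temperature; AC50 from Hill fits.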

[5] = MultiTox-Fluor Cytotoxicity Assay - LYMP1-002 - Dead Cells (AID 960); settings: LYMP1-002 lymphoblastoid cells, dead-cell protease fluorescence; series mostly up to 46.1 µM; note: nearly all actives have a fitted effect of over 60% in size
In short: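 Human lymphoblastoid cells (LYMP1-002), 2500/well in complete medium, were exposed to compounds for 16 hr at 37 C. Dead-cell protease activity was read as bis-AAF-R110 fluorescence (Ex/Em 485/520), normalized to DMSO and 15 uM tetraoctylammonium bromide; AC50 from Hill fits.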

[6] = MultiTox-Fluor Cytotoxicity Assay - LYMP1-003 - Live Cells (AID 962); settings: LYMP1-003 lymphoblastoid cells, MultiTox-Fluor live-cell protease fluorescence; series mostly up to 92.2 µM;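 note: cytotoxic hits lower the live-cell protease signal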
In short: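 LYMP1-003 human lymphoblastoid cells (2500/well) in complete medium were preincubated 5 hr at 37 C, then exposed to compounds for 16 hr at 37 C. Live-cell protease cleavage of GF-AFC read by fluorescence (Ex/Em 405/510); AC50 from Hill fits.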

[7] = Cell Viability - LYMP1-003 - Assay at 24 hr (AID 963); settings: LYMP1-003 lymphoblastoid cell viability; series mostly up to 92.2 µM
In short: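 Human lymphoblastoid LYMP1-003 cells (2500/well) were rested 5 hr at 37 C, then exposed to compounds in complete medium for 24 hr at 37 C. Cellular ATP was quantified by CellTiter-Glo luminescence, and AC50 values came from Hill fits of concentration-response data.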

[8] = Cell Viability - LYMP1-003 - Assay at 40 hr (AID 964); settings: LYMP1-003 lymphoblastoid viability; series mostly up to 92.2 µM; note: nearly all actives have a fitted effect of over 60% in size
In short: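 Human lymphoblastoid LYMP1-003 cells, 2500/well in complete medium, rested 5 hr at 37 C, then exposed to compounds for 40 hr at 37 C. Viability read as intracellular ATP by CellTiter-Glo luminescence; AC50 from Hill fits of concentration-response data.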

[9] = Cell Viability - LYMP2-003 (AID 965); settings: LYMP2-003 lymphoblastoid cell viability; series mostly up to 92.2 µM;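 note: cells exposed to compounds for 24 h before reading; nearly all actives have a fitted effect of over 50% in size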
In short: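 Acute cytotoxicity is scored as a concentration-dependent drop in intracellular ATP, measured by luciferase luminescence in human lymphoblastoid cells treated for 24 hours at 37 C. AC50 values derive from Hill-equation modelling.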

[10] = Cell Viability - LYMP2-004 (AID 966); settings: LYMP2-004 lymphoblastoid cell viability, qHTS; series mostly up to 92.2 µM; note: nearly all actives have a fitted effect of over 65% in size
In short: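 Human lymphoblastoid cells (2500/well) in complete medium were treated with compounds for 24 hr at 37 C, then intracellular ATP was measured by CellTiter-Glo luminescence. AC50 values came from Hill-equation fits of concentration-response data.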

[11] = Cell Viability - LYMP2-005 (AID 967); settings: LYMP2-005 lymphoblastoid cell viability; series mostly up to 92.2 µM
In short: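 qHTS viability screen in LYMP2-005 cells: 24 h at 37 C with compound, ATP luminescence via CellTiter-Glo, AC50 from Hill curves.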

[12] = Cell Viability - LYMP2-009 (AID 968); settings: LYMP2-009 lymphoblastoid cell viability; series mostly up to 92.2 µM; note: nearly all actives have a fitted effect of over 55% in size
[13] = Cell Viability - LYMP2-011 (AID 969); settings: LYMP2-011 lymphoblastoid cells viability; series mostly up to 92.2 µM; note: nearly all actives have a fitted effect of over 60% in size
In short: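 Human lymphoblastoid cells (2500/well) were plated in complete medium, preincubated 5 hr at 37 C, then exposed to compounds for 24 hr at 37 C. Intracellular ATP was read by CellTiter-Glo luminescence, and AC50 came from Hill-equation concentration-response fits.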

[14] = Cell Viability - LYMP2-013 (AID 970); settings: LYMP2-013 lymphoblastoid cells viability; series mostly up to 92.2 µM; note: nearly all actives have a fitted effect of over 55% in size
In short: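 Human lymphoblastoid cells, 2500/well, were preincubated 5 hr at 37 C, then treated with compounds for 24 hr at 37 C in complete medium. Intracellular ATP was read by CellTiter-Glo luminescence; AC50 from Hill-equation fits of concentration-response data.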

[15] = Cell Viability - LYMP2-015 (AID 971); settings: LYMP2-015 lymphoblastoid cell viability; series mostly up to 92.2 µM; note: nearly all actives have a fitted effect of over 55% in size
In short: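 Human lymphoblastoid cells (2500/well) in complete medium were preincubated 5 hr at 37 C, then compound-treated 24 hr at 37 C. Intracellular ATP was read by CellTiter-Glo luminescence after 30 min at room temperature; AC50 came from Hill-equation concentration-response fits.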

[16] = Cell Viability - LYMP2-017 (AID 972); settings: LYMP2-017 lymphoblastoid cell viability; series mostly up to 92.2 µM; note: nearly all actives have a fitted effect of over 55% in size
In short: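 Human lymphoblastoid cells (2500/well) were seeded in complete medium, held 5 hr at 37 C, then exposed to compounds for 24 hr at 37 C. Intracellular ATP was read by CellTiter-Glo luminescence after 30 min at room temperature, with AC50 values from Hill-equation fits.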

[17] = Cell Viability - LYMP2-019 (AID 973); settings: LYMP2-019 lymphoblastoid cell line viability; series mostly up to 92.2 µM; note: nearly all actives have a fitted effect of over 55% in size
In short: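 Human lymphoblastoid cells were seeded at 2500 cells/well, preincubated 5 hr at 37 C, then exposed to compounds for 24 hr at 37 C in complete medium. Intracellular ATP was measured by CellTiter-Glo luminescence; AC50 from Hill fits.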

[18] = Cell Viability - LYMP2-021 (AID 974); settings: LYMP2-021 lymphoblastoid cells viability; series mostly up to 92.2 µM
In short: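 Human lymphoblastoid cells (2500/well) were preincubated 5 hr at 37 C, then exposed to compounds for 24 hr at 37 C in complete medium. Intracellular ATP was read by CellTiter-Glo luminescence; AC50 came from Hill-equation fits of concentration-response data.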

[19] = Cell Viability - LYMP2-023 (AID 975); settings: LYMP2-023 lymphoblastoid cell viability; series mostly up to 92.2 µM
In short: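 Human lymphoblastoid cells (2500/well) were preincubated 5 hr at 37 C, then exposed to compounds for 24 hr at 37 C in complete medium. Cellular ATP was read by CellTiter-Glo luminescence, and AC50 came from Hill-equation fits.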

[20] = Cell Viability - LYMP2-025 (AID 976); settings: LYMP2-025 lymphoblastoid cell viability; series mostly up to 92.2 µM
In short: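 Human lymphoblastoid LYMP2-025 cells (2500/well) were pre-incubated 5 hr at 37 C, then treated with compounds for 24 hr at 37 C in complete medium. Viability was read as intracellular ATP by CellTiter-Glo luminescence; AC50 from Hill fits.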

[21] = Cell Viability - LYMP2-002 (AID 977); settings: LYMP2-002 lymphoblastoid cell viability, qHTS; series mostly up to 92.2 µM;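 note: compound exposure lasted 24 h at 37 °C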
In short: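 Human lymphoblastoid LYMP2-002 cells, 2500 per well, exposed to compounds for 24 h at 37 C in complete medium; viability read as intracellular ATP by CellTiter-Glo luminescence, AC50 from Hill fits.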

[22] = Cell Viability - LYMP2-006 (AID 978); settings: LYMP2-006 lymphoblastoid cell viability, qHTS; series mostly up to 92.2 µM; note: nearly all actives have a fitted effect of over 60% in size
In short: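 Concentration-dependent loss of intracellular ATP in a human lymphoblastoid line after 24 hr treatment at 37 C was measured by CellTiter-Glo luminescence, with AC50 values obtained from standard Hill-equation modelling.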

[23] = Cell Viability - LYMP2-007 (AID 979); settings: LYMP2-007 lymphoblastoid cell viability; series mostly up to 92.2 µM
In short: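 Human lymphoblastoid cells (2500/well) were plated in complete medium, incubated 5 hr at 37 C, then exposed to compounds for 24 hr at 37 C. Intracellular ATP was read by CellTiter-Glo luminescence after 30 min at room temperature; AC50 from Hill fits.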

Measured: Potency

CCCOC(=O)c1ccccc1C(=O)OCCC
inactive: all assays above

From PubChem BioAssay (NCATS)
